Assay results as given in PubChem BioAssay (NCI).
The panel holds about 83,000 compounds, 20% with a hit somewhere; the sample as a whole holds those more often.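 Percent growth is the endpoint: 0 to 100 indicates growth inhibition (40 means 60% inhibition), 0 means no net growth, and negative values indicate cell death.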 Values without a mark were called inactive. Activity calls are given as the source filed them. Rule for the calls: active = growth percent below 10; inactive = the rest.

What was measured:
Assay in all cases: NCI-60 one-dose screen, 48 h (100 = growth as untreated, 0 = no growth, -100 = all killed)
Settings in all cases: 10 µM unless noted
EKVX NSCLC = system: EKVX NSCLC
SN12C renal = system: SN12C renal
UO-31 renal = system: UO-31 renal
TK-10 renal = system: TK-10 renal
ACHN renal = system: ACHN renal
A498 renal = system: A498 renal
CCRF-CEM leukemia = system: CCRF-CEM leukemia
MOLT-4 leukemia = system: MOLT-4 leukemia
CAKI-1 renal = system: CAKI-1 renal

| SMILES | growth (EKVX NSCLC) | growth (SN12C renal) | growth (UO-31 renal) | growth (TK-10 renal) | growth (ACHN renal) | growth (A498 renal) | growth (CCRF-CEM leukemia) | growth (MOLT-4 leukemia) | growth (CAKI-1 renal) |
| --- | --- | --- | --- | --- | --- | --- | --- | --- | --- |
| COc1ccc(/C(=C\c2cc(OC)c(OC)c(OC)c2)C(=O)N2CCCNCC2)cc1 | 104% | 106% | 85.9% | 101% | 109% | 99.1% | 99.9% | 94.7% | – |
| O=C1/C(=C\c2cccn2Cc2ccc(Cl)cc2)c2ccccc2N1c1c(Cl)cccc1Cl | 62.2% | – | 63% | 87.6% | 65.7% | 98% | 82.4% | 75.1% | 75% |
| COc1ccc(/C(=C\c2cc(OC)c(OC)c(OC)c2)C(=O)N2CCN(c3ccccc3)CC2)cc1O | 94.7% | 93.8% | 69.7% | 103% | 98.3% | 94% | 85.5% | 91.3% | – |
| CCOC(=O)C1=C(C)NC(SCc2nnc(-c3ccc(Cl)cc3)o2)=NC1c1ccc(Br)cc1 (stereo unspecified) | 71.3% | – | 52.6% | 79.9% | 69.7% | 73.2% | 43.4% | 8.29% (active) | 67.2% |
| O=C(Nc1ccc(Oc2ccc(NC(=O)Nc3ccccc3Cl)cc2)cc1)Nc1ccccc1Cl | 76.5% | 44.1% | 20.1% | 75.1% | 67.4% | – | 42.4% | – | – |
| COc1cc(-c2csc(NC(=O)Nc3cccc(C(F)(F)F)c3)n2)cc(OC)c1OC | 38.3% | – | 46% | 49.4% | 31.3% | 59.1% | 28.1% | 18.1% | 48.2% |
| Cc1ccc(NC(=O)c2[nH]c(SCCN(C)C)nc2-c2ccc(F)cc2)cc1C#Cc1cnc2cccnn12 | 38.2% | 87.3% | -77.2% (active) | 105% | -88% (active) | 102% | 1.64% (active) | 55.1% | – |
| CNC(=O)c1cc(Oc2ccc(NC(=O)c3[nH]c(SC)nc3-c3ccc(F)cc3)cc2)ccn1 | 63.7% | 39.2% | 60.5% | 88.3% | 39.8% | 61.1% | 85.3% | 38.4% | – |
| CC(C)(C)CC(C)(C)NCc1cc(C(C)(C)C)cc(CNC(C)(C)CC(C)(C)C)c1O | 37.2% | 69.3% | 27.4% | – | 37.4% | 64.9% | 49.3% | 30.3% | 55.3% |
| CN(C)CCOc1nc2c3ccncc3cc(-c3cccc(Cl)c3)c2c2cnccc12 | 37.4% | – | 14.9% | 30.7% | 14.5% | 35.5% | 3.4% (active) | -14.7% (active) | 29.6% |
| NNC(=O)Cc1ccccc1 | 81.2% | 93.4% | 76.2% | 111% | 78.9% | 97.2% | 57.1% | 79.9% | – |
| COc1ccc([C@@H]2[C@@H](Oc3ccccc3)C(=O)N2c2cc(OC)c(OC)c(OC)c2)cc1F | 34.6% | 24.6% | 24.4% | 44.7% | 21.5% | -9.03% (active) | 8.73% (active) | 6.79% (active) | – |
| COc1cc2c(cc1OC)C(=O)OC2 | 108% | 99.8% | 101% | 123% | 103% | 109% | 124% | 104% | – |
| Cc1n(Cc2ccc3ccccc3n2)cc[n+]1Cc1ccc2ccccc2n1 | 80.7% | 77.9% | 87.3% | 80.8% | 103% | 88.5% | 76.2% | 98.3% | – |
| COc1ccc(C(=O)c2cc(C)c(OC)c(C)c2)cc1OC(=O)CCl | 44.9% | 31.4% | 45.8% | 62.6% | 21.4% | 44.1% | 8.68% (active) | 5.7% (active) | – |
| CN(C)CCOc1nc2c3cccnc3cc(-c3cccc(Cl)c3)c2c2ncccc12 | 34.3% | – | 38.2% | 28.5% | 6.48% (active) | 43.7% | 6.83% (active) | -9.06% (active) | 28.1% |
| CCCc1n(Cc2ccc3ccccc3c2)c2ccccc2[n+]1Cc1ccc2ccccc2c1 | -4.84% (active) | -48.4% (active) | -15.4% (active) | -79.7% (active) | 3.74% (active) | -17.2% (active) | -32.3% (active) | -58.9% (active) | – |
| CNC(=O)c1cc(Oc2ccc(NC(=O)c3nc(S(C)(=O)=O)n(C)c3-c3ccc(F)cc3)cc2)ccn1 | 71.2% | 54.9% | 47.9% | 68.5% | 45.8% | 38% | 85% | 62.4% | – |
| O=[N+]([O-])c1cc(F)c2cccnc2c1O | 110% | 93.5% | 73.6% | 152% | 89.4% | – | 120% | – | – |
| O=C(O)/C=C(\c1nc2ccc([N+](=O)[O-])cc2[nH]1)c1cc(Cl)ccc1O | 17.6% | 13.1% | 17% | 27.4% | 12.5% | 7.28% (active) | 0.888% (active) | -4.02% (active) | – |
| Cc1ccc(NC(=O)c2nc(S(C)(=O)=O)oc2-c2ccc(F)cc2)cc1Nc1ccc2ncn(C)c(=O)c2c1 | 72.7% | 67.7% | 72.5% | 90.8% | 48.4% | 130% | 16.3% | -5.15% (active) | – |
| O=C1/C(=C\c2cccn2C(=O)c2ccccc2)c2ccccc2N1c1c(Cl)cccc1Cl | 80.5% | – | 66.8% | 86.4% | 79% | 90.4% | 14.3% | 27.9% | 87.8% |
| O=c1[nH]c2cc(Cl)c(Cl)cc2o1 | 68.3% | 95.5% | 99.6% | 113% | 104% | 92.7% | 118% | 106% | – |
| Clc1ccc2c(c1)-n1cccc1C(c1ccc3ccccc3c1)=NC2 | 99.5% | 124% | 64.8% | 185% | 91.7% | – | 84.6% | – | – |
| CCCc1n(Cc2ccc3ccccc3n2)cc[n+]1Cc1ccc2ccccc2c1 | 41.6% | -0.216% (active) | 73.8% | -4.74% (active) | 81.7% | -3.21% (active) | 9.37% (active) | -1.31% (active) | – |
| O=C1/C(=C\c2cccn2Cc2ccc(F)cc2)c2ccccc2N1c1c(Cl)cccc1Cl | 54.6% | – | 51.8% | 81% | 62.9% | 106% | 83% | 74.1% | 67.5% |
| N#Cc1c(N)n(C2OC(CO)C(O)C2O)c2ncnc(N)c12 (stereo unspecified) | -20.3% (active) | 6.49% (active) | -42.1% (active) | -9.6% (active) | 8.86% (active) | – | -45.1% (active) | – | – |
| CCCc1n(Cc2ccc3ccccc3n2)cc[n+]1Cc1ccc2ccccc2n1 | 58.1% | 9.65% (active) | 86.5% | 62.1% | 98.1% | 35.4% | 36.2% | 23.2% | – |
